HEK293 tox: cytotoxic compounds in HEK 293 cells; HEK 293 viability, ATP luminescence (CellTiter-Glo), 48-72 h; Potency, µM (doses to about 115 µM), actives largely listed as inhibitors; hit rate 6.6% among 94,000; AID 1345083; also: nearly all actives have a fitted effect of over 60% in size
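Cytotoxicity was scored by loss of ATP-coupled luminescence (CellTiter-Glo) in HEK 293 cells. Compound treatment ran 48 or 72 hr at 37 degree Celsius, 5% CO2, 95% humidity.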
NPR1 antag: antagonists of human natriuretic peptide receptor Npr1; HEK293 hNpr1 GloSensor cGMP, ANP-stimulated luminescence; Potency, µM (highest dose often 46.3 µM), hits mostly inhibitors; hit rate 1.6% among 76,000; calls by dose curve; also: nearly all actives have a fitted effect of over 60% in size
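Compound pre-incubated 30 min at room temperature on GloSensor-loaded HEK293 cells stably carrying hNpr1 and the pGS-40F cGMP biosensor. Stimulation uses hNppA at 0.1 nM final; luminescence is taken at baseline and 20 min post-agonist.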
Luciferase inh: blocks purified firefly luciferase enzyme activity. Potency, µM (series often up to 115 µM), actives largely listed as inhibitors. P08659. hit rate 2.5% among 76,000. AID 1347043. purified P. pyralis luciferase, luminescence, biochemical; also: nearly all actives have a fitted effect of over 65% in size
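Purified 10nM P. pyralis luciferase with 10uM D-luciferin and 10uM ATP in 50mM Tris acetate pH 7.5, 10mM Mg acetate, 0.01% Tween-20, 0.05% BSA. qHTS titration; luminescence read by CCD imager.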
3T3 cytotox: cytotoxic compounds in NIH 3T3 cells; NIH 3T3 viability, CellTiter-Glo ATP luminescence, 48-72 h; Potency, µM (doses to about 96.7 µM), actives largely listed as inhibitors; hit rate 4.3% among 94,000; also: nearly all actives have a fitted effect of over 55% in size
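Viability of NIH 3T3 cells after 48 or 72 hr compound treatment at 37 °C was assessed by CellTiter-Glo, with luminescence imaged following a 10 min room-temperature step.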
Numbers stand for hits; – = inactive; ? = inconclusive; · = no result shown; ! = not confirmed by another sample. In the library only some 11% were active in any assay of this set; here they are far more common. Unless noted, calls follow the shape of the dose curve; as a rule, active = well fitted curve in the direction sought with a large enough effect; inconclusive = small, poorly fitted or top-dose-only effect, or another doubt; inactive = no such curve, though single readings can be large; an effect the other way counts as inactive or inconclusive.

SMILES | HEK293 tox | NPR1 antag | Luciferase inh | 3T3 cytotox
COc1ccc(C(=O)N2CC(Oc3ccc(F)cc3C)C2)cc1 | ? | – | – | ?
Cn1cc(CN2CCN(c3ccc(C#N)cn3)CC2)c(-c2ccccc2)n1 | 79µM | – | – | ?
CN1CCCCCC(O)c2cc(C(=O)NC3CCN(Cc4ccccc4)CC3)ccc21 (stereo not drawn) | 11µM | ? | – | ?
O=C(CN1CC(=O)NC1=O)NCc1ccc2[nH]c3c(c2c1)CCCCCC3 | – | – | – | –
CCOc1ccccc1NC(=O)CC1CCCN(c2cnn(CCOC)c(=O)c2)C1 (stereo not drawn) | – | – | – | ?
Cc1ccccc1CC(=O)Nc1ccc2ncnc(N3CCCCC3)c2c1 | 40µM | – | – | ?
Cc1ccc(C(=O)N2CCN(c3nccc(Nc4ccccc4F)n3)CC2)cc1 | 44.7µM! | · | · | ?
Cc1c(-c2ccc(F)cc2)[nH]c2ccc(CNC(=O)c3cnn(C)c3)cc12 | 40µM | ? | 25µM | ?
Cc1ccc(NC(=O)Cn2ccn3nc(-c4ccccc4)c(CO)c3c2=O)c(C)c1 | 45µM | – | – | ?
CN(C)C[C@@H]1CN(Cc2ccccn2)C[C@H]1NS(=O)(=O)c1cccc(C#N)c1 | – | – | – | –
COc1cccc(C(=O)Nc2ccc3c(N4CCOCC4)ncnc3c2)c1 | – | – | ? | –
CCOC(=O)C[C@@H]1C[C@@H](C(C)C)[C@H](CNS(=O)(=O)c2ccccc2)C=C1C | 63.1µM | ? | – | ?
C[C@@H](NC(=O)c1ccccc1)c1onc(-c2ccc(F)cc2)c1C(=O)O | – | – | – | –
Cc1nn(-c2ccccc2)c2c1C(C1CC1)N(C1CCCN([S+](=O)([O-])c3cccs3)C1)C2=O (stereo not drawn) | – | · | · | –
COc1cccc(NC(=O)N[C@H]2[C@H](O)[C@@H](Oc3ccccc3)[C@@H]3OC[C@H]2O3)c1 | – | – | – | –
O=C(Cc1c[nH]c2ncc(-c3ccccc3)cc12)NCCc1ccccc1 | ? | ? | – | ?
CCCS(=O)(=O)N1CC(c2nc(Cc3cccnc3)no2)C1 | – | · | · | –
O=C(NCCN[S+](=O)([O-])c1cccc(C(F)(F)F)c1)c1ccc(-c2cccc(C(F)(F)F)c2)cc1 | 40µM | · | · | 28µM
O=c1n(-c2ccc(C(F)(F)F)cc2)nc2n1CCN(Cc1ccsc1)C2 | 50.1µM | · | · | ?
COc1ccc2[nH]c3c(c2c1)CCNC31CCN(C(=O)Cc2ccccc2)CC1 | ? | – | – | –
O=C(Cc1ccccc1Cl)NC1CCN(c2cc(-c3cccs3)[nH]n2)C1 (stereo not drawn) | ? | – | – | 20µM
Cc1cc(NC(=O)c2ccc3c(c2)N(C)C2CCCN2C3=O)ccc1Br (stereo not drawn) | – | – | ? | –
CN1CCC(N[C@H]2C[C@@H](Cc3cc(-c4ccccc4)on3)C2(C)C)CC1 | 8.9µM | – | – | 8.9µM
CCN1c2cc(C(=O)Nc3cccc(Br)c3)ccc2C(=O)N2CCCCC21 (stereo not drawn) | 18µM | – | – | 18µM
CN1CCC(NC(=O)c2ccc3c(c2)n(Cc2ccc(F)cc2)c(=O)c2ccnn23)CC1 | 25µM | – | – | 22µM
SMILES | HEK293 tox | NPR1 antag | Luciferase inh | 3T3 cytotox
CC(C)c1noc(CN(C)C(=O)c2csc3nc(-c4ccc(F)cc4)cn23)n1 | 45µM | ? | – | ?
Cc1nn2c(c1-c1ccccc1C(C)C)N(C(=O)c1ccn(C)n1)CCC2 | – | – | – | ?
COc1ccc(-c2cccc(COc3ccc4c(cnn4CC[S+](C)(=O)[O-])c3)c2)cc1 | ? | – | ? | ?
COCCN1CCN(C[C@@H]2C=C(C)[C@H](Cc3nnc(-c4ccc(OC)cc4)o3)C[C@H]2C(C)C)CC1 | 40µM | – | – | 40µM
O=C(NC1CCN(Cc2cccc(-c3cccs3)c2)CC1)c1ccc(Cl)cc1 | ? | · | · | –
COc1ccc(CC(=O)Nc2ccc3n(c2=O)C[C@H]2C[C@@H]3CN(C(=O)Nc3ccc(OC)cc3)C2)cc1 | – | – | – | –
COC(=O)c1ccc2nc(CO[C@H]3CN(Cc4ccc(C(F)(F)F)cc4)C[C@H]3F)[nH]c2c1 | 50µM | ? | – | ?
Cc1ccc(-c2nn(-c3cccc(F)c3)cc2CN(C)CCO)o1 | – | – | ? | –
CC(C)CC(=O)Nc1ccc([C@H]2OCC(=O)N(C3CCOCC3)[C@@H]2CO)cc1 | – | – | – | –
CC1=C[C@@H](CNS(=O)(=O)c2cccc(F)c2)[C@H](C(C)C)C[C@H]1CC(=O)O | – | – | – | 44.7µM
Cc1cnc(C2CC2)n1C1CCCN(C(=O)c2ccoc2)C1 (stereo not drawn) | – | – | – | –
Cn1cnnc1CC1CCN(C(=O)CCc2ccccc2)CC1 | – | · | · | –

Source: PubChem (National Center for Advancing Translational Sciences (NCATS))
